# Compound activity deposited in PubChem BioAssay by several laboratories.
# The entries come from a sample that favours hits as a whole.
# ALR inh = blocks human ALR sulfhydryl oxidase activity | AID 485317 | actives 3.8% (n = 290,000) | P55789 | inhibition, % (concentration not given with the values) | purified ALR, DTT oxidation, H2O2 HRP-luminol luminescence;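 active means mean replicate inhibition above about 79%, with every replicate also reaching it, limit read from the data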
# HDAC3 inh = human HDAC3 inhibition | O15379 | inhibition, % at 8.3 µM | recombinant HDAC3, fluorogenic peptide/trypsin coupled, fluorescence | actives 0.15% (n = 320,000); in the data active means inhibition above about 26%, passing the limit was not always enough
# NPR2 activator = GC-B (human) receptor activation; actives 0.11% (n = 370,000); activation, % at 10 µM; HEK293-GC-B cells, CNP EC30, cGMP TR-FRET; 0% at EC30 CNP, 100% saturating CNP; AID 1920062;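 active means activation at 10 µM reaching about 35% in either raw or pattern-adjusted values, limit read from the data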
# GC-A act = GC-A (human) enzyme activation. P16066. HEK293 GC-A cells, cGMP TR-FRET, EC30 ANP; 0% at EC30 ANP, 100% saturating ANP. activation, % at 10 µM. actives 0.14% (n = 370,000). AID 1671463; in the data active means activation above about 40%
# Target sequence (P16066 whole entry, looked up): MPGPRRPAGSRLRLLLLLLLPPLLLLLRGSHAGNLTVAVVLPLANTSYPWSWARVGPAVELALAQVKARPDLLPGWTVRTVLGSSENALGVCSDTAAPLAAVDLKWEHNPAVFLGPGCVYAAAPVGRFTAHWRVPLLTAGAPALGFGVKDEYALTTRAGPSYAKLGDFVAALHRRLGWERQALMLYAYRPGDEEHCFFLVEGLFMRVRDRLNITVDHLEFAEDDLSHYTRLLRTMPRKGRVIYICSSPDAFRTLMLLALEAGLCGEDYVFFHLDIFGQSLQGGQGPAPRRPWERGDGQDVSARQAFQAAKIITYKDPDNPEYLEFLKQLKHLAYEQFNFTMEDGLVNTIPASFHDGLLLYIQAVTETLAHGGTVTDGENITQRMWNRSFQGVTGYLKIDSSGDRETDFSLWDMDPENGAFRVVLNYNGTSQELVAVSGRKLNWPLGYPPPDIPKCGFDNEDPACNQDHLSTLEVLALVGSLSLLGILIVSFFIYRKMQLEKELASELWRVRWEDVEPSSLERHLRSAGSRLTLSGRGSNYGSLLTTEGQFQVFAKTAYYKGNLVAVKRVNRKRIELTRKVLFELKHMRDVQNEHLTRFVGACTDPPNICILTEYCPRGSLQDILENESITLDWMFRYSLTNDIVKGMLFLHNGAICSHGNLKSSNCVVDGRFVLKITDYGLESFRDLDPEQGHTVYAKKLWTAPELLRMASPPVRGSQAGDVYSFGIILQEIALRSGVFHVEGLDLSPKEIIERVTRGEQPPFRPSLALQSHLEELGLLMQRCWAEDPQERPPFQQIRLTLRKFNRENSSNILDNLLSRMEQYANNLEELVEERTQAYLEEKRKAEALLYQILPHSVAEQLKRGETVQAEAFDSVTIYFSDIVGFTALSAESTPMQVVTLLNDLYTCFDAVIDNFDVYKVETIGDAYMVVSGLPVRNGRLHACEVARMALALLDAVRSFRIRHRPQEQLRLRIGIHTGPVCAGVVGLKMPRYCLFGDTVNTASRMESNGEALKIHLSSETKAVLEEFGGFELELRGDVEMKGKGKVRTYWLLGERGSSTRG
# * marks the source's active call; other numbers are inactive results; ? = inconclusive; . = not tested or not shown.
SMILES,ALR inh,HDAC3 inh,NPR2 activator,GC-A act
CCN(CCCNC(=O)C1CCC(=O)N1C1CCCC1)c1cccc(C)c1 (stereo not given),.,-4.6,-17.0,-3.2
Oc1ccc(-c2cn3c(n2)SCC3)cc1,64.8,-4.2,-5.4,-6.2
COC(=O)c1cc2c(c3c4cc(OC)ccc4n(S(=O)(=O)c4ccc(OC)cc4)c13)C(=O)N(Cc1ccco1)C2,.,.,-9.0,-5.2
OCCCNCc1ccc(N(c2ccccc2)c2ccccc2)cc1,99.2*,5.7,-4.0,-6.7
Cc1cccc(NC(=O)c2cccc(S(=O)(=O)N(C)C3CCCCC3)c2)n1,.,.,8.3,1.8
Cc1ccc(N/N=C(\C#N)C(N)=S)cc1C,.,5.5,6.3,10.4
COc1ccc(N2CCN(C(=O)COC(=O)[C@@H](NC(=O)c3c(F)cccc3F)C(C)C)CC2)cc1,.,.,-0.6,3.9
CCn1cc(SCC(N)=O)c2ccccc21,95.6*,-7.6,-3.4,0.5
O=C(O)CN1C(=O)/C(=C/c2cccc(Cl)c2)Oc2ccccc21,80.5*,-25.9,5.0,-1.6
CCOC(=O)CC(=O)Nc1ccc(C(=O)OCC)cc1,-7.2,-8.3,-4.6,-2.1
C=CCN(Cc1ccc(OC)c(OC)c1)C(=O)c1cc2cc(F)ccc2[nH]1,-9.6,10.2,9.2,0.8
N#C/C(=N\Nc1ccc(Cl)cc1)C(N)=S,94.4*,13.2,6.2,10.9
COc1ccc(-c2csc(Cc3nnc4n3CCCCC4)n2)cc1OC,97.5*,1.7,3.3,3.4
CN(C)CCCN1c2ccccc2Sc2ccc(Cl)cc21,98.3*,4.1,-23.1,-30.0
COc1cc(/C=N/NC(=O)c2cccc(NC(=O)c3ccccc3C)c2)ccc1O,94.8*,9.0,1.9,1.6
O=C(Nc1ccc(SC(F)F)cc1)C1=COCCO1,99.3*,-2.3,3.0,6.5
Nc1ccc(NC(=O)NC2CCCCC2)cc1,99.1*,2.1,-0.7,-2.6
CC1CN(C(=S)Nc2ccccc2C(F)(F)F)CC(C)O1 (stereo not given),-5.0,5.6,4.5,-0.9
NC(=S)Nc1cccc(O)c1,35.8,-2.3,0.8,1.7
CCn1ccnc1[C@@H]1C[C@H]2CN(c3ccccc3OC)C(=O)[C@]23CCCN13,-36.2,-1.9,5.7,2.7
COc1ccc(N(C(=O)CNC(=O)c2cccs2)C(C(=O)NC2CCCC2)c2ccncc2)cc1 (stereo not given),-3.4,-5.1,-2.5,-1.0
Cc1nc2c(Br)cc(Br)cc2c(=O)n1-c1ccccc1NC1OCC(O)C(O)C1O (stereo not given),.,.,3.5,-0.1
Cc1cc(NC(=O)CSCC(=O)N2CCN(c3cccc(C(F)(F)F)c3)CC2)no1,-2.5,1.9,-0.6,-1.4
CCOC(=O)/C=C/C(=O)OCC(=O)Nc1ccc(Cl)cc1Cl,95.5*,2.3,9.1,1.5
C=CCn1c(SCC(=O)Nc2ccccc2C)nc(O)cc1=O,91.8*,-0.3,6.5,7.4
SMILES,ALR inh,HDAC3 inh,NPR2 activator,GC-A act
Nc1ccc2nc(Cc3ccccc3)[nH]c2c1,100.2*,3.9,-1.0,1.0
NNCCc1ccccc1,99.1*,2.2,5.0,-1.2
COc1ccc(-c2nc(CS(=O)CC(=O)NC3CCCCC3C)c(C)o2)cc1OC (stereo not given),98.8*,-2.3,-3.6,-2.6
CCOC(=O)c1ccc(NC(=O)CSCc2ccco2)cc1,99.6*,?,-1.9,-1.8
COc1cccc(-c2nc(CS(=O)(=O)CC(=O)NCCc3ccc(OC)cc3OC)c(C)o2)c1,58.8,-3.7,-1.2,-6.0
Cc1c([C@H]2[C@@H](CC#N)C2(C)C)c2ccccc2n1C,97.1*,6.5,-7.1,-3.3
COC(=O)c1ccc(CSc2nc3ccc(C)cc3[nH]2)o1,95.3*,-0.2,.,.
Cc1c(Nc2cc(Cl)c3nonc3c2[N+](=O)[O-])c(=O)n(-c2ccccc2)n1C,.,.,36.5*,15.3
Cc1nnsc1C(=O)NC1CCCc2c1cnn2-c1ccc(C(C)(C)C)cc1 (stereo not given),-4.0,6.8,1.7,1.4
c1cc2c(c(NCc3ccncc3)c1)CCCC2,98.6*,9.3,-4.0,10.2
Nc1c(C(=O)N2CCCCC2)sc(=S)n1-c1ccccc1,98.9*,4.7,3.3,8.2
C#CCOc1ccc(/C=C2/C(=O)NN(c3ccc(F)cc3)C2=O)cc1OC,97.5*,3.5,-6.2,7.0
COCCNC(=O)C1(C)CCN(C(=O)c2ccc(OC)c(F)c2)C1 (stereo not given),.,.,-1.3,0.8
CCOC(=O)CSC1=C(C#N)C(=O)NC(c2ccc(OC)c(OC)c2)S1 (stereo not given),98.7*,4.9,-2.7,2.9
CCN1C(=O)c2ccccc2Sc2ccc(C(=O)NCCCN3CCCCC3)cc21,-2.6,1.1,5.5,5.3
COc1ccc(/C=N/NC(=O)c2[nH]c3ccc(Cl)cc3c2-c2ccccc2)c(C(=O)O)c1OC,97.5*,7.5,-5.7,1.8
CC(=O)Nc1cccc(-c2ccnc3c2CC(C(=O)NCc2ccc(F)c(F)c2)O3)c1 (stereo not given),.,.,7.9,3.3
Cc1[nH]nc2c1C(c1ccc3c(c1)OCO3)N(Cc1ccccc1)C2=O (stereo not given),.,.,-3.5,13.2
Cc1ccsc1C(=O)N1CCCC(CO)(Cc2ccccc2F)C1 (stereo not given),-3.4,5.6,0.6,0.6
Cc1cccnc1NC(=S)Nc1ccc(Br)cc1Cl,-24.6,-5.8,-0.8,4.3
N#Cc1ccc(S(=O)(=O)N2CCCc3nc(-c4ccccc4)ccc32)cc1,.,.,1.7,0.2
CSc1nc2ccc3nc(NC(=O)c4cccs4)sc3c2s1,0.9,4.0,-2.1,0.2
O=C(O)c1c(C(=O)O)c(-c2ccc(Cl)c(Cl)c2)n2c1CSC2,97.4*,-5.3,1.7,3.2
CCN1CCN(C(=O)CCc2nnc3ccc(N4CCN(c5cccc(OC)c5)CC4)nn23)CC1,99.1*,1.3,0.5,2.5
Cc1n[nH]c(=O)c2c(NC(=O)CSc3ccc(F)cc3)oc(C)c12,.,4.9,-11.4,-2.4
SMILES,ALR inh,HDAC3 inh,NPR2 activator,GC-A act
O=C(Cc1cccs1)NNC(=S)NC(=O)c1ccccc1,98.2*,2.6,-4.4,2.2
COC(=O)c1ccc(CN2CCc3ccccc32)cc1,97.9*,5.9,-1.6,-0.8
CCn1c(CC(=O)Nc2ccccc2OC)nnc1SCC(=O)Nc1ccccc1F,93.1*,1.1,-2.9,4.0
O=C(/C=C(\Nc1ccc(Br)c(F)c1)c1ccccc1)c1ccccc1,.,.,3.1,3.0
COc1ccc(-c2nc(NC(=O)c3ccc(OCC(=O)N4CCOCC4)c(OC)c3)sc2C)cc1,96.1*,-1.0,3.1,-3.2
NC(=O)C1=C[C@H](c2ccccc2)C[C@H](OCc2ccc(CO)cc2)O1,.,28.1*,0.5,1.0
CCCCN(CCCNC(=O)C1CCN(S(=O)(=O)N2CCOCC2)CC1)c1ccccc1,99.3*,0.8,4.1,0.1
